Screening results as filed in PubChem.
a7 integrin act = activators of alpha7 integrin expression for muscular dystrophy. 350,000 tested, 0.064% active. alpha7betagal myoblasts, beta-gal FDG fluorescence, 48 h. Potency, µM (highest dose often 38.3 µM), inactives show top-dose activation, hits mostly activators;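 further: potency means the concentration at half of the fitted maximal effect; 100% = response of the positive control SU9516; nearly all actives have a fitted effect of over 60% in size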
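Alpha7betagal+/- myoblasts (passage 13) were plated 16-24 hr, then exposed to compounds (1:260 dilution of DMSO stock) for 48 hours at 37C. After MPER lysis, β-galactosidase reporter activity was read as FDG fluorescence (ex 480/em 540) after 30 minutes.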
Giardia killer = kills Giardia lamblia | activity change, % at 7.66 µM, hits read low | Giardia lamblia trophozoite viability | 340,000 tested, 0.15% active; in the data active means activity change below about -80%; inconclusive means between about -30% and that limit;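 further: parasites exposed to compound for two days anaerobically before the ATP read; on the % scale 0 is the no-effect control and ±100 the full control effect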
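Trophozoite viability was measured as ATP-dependent luminescence, read 15-30 min after reagent addition. Before that, parasites at 100 cells/well were exposed to compounds for 48 h, anaerobically, at 37 deg C.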
TCR activator = T cell receptor activation; primary human leukocytes, anti-CD3, IL-2 HTRF, 48 h; Potency, µM (doses to about 9.22 µM), inactives show top-dose activation of IL-2 secretion, most hits filed as activators; 330,000 tested, under 10 active; AID 504894; further: % of control where 0% means no effect
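TCR engagement came from a-CD3 beads alone, with compounds added to primary human leukocytes for 48 hr. Secreted IL-2 bridged europium cryptate- and d2-labelled anti-IL-2 antibodies, giving FRET emission at 665nm after 320nm excitation.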
BCR signal inh = blocks chronic active B-cell receptor signaling | ABC-DLBCL IkBa-CBG/CBR reporter, luminescence ratio, 4 h | Potency, µM (doses to about 46.1 µM), for the others: at the top dose activity change, negative = inhibition, usual class: inhibitors | 340,000 tested, 0.05% active | AID 493014; active means well fitted inhibition curve with a large enough effect in the signal ratio, with a control signal flat, not every such curve was filed as active; inconclusive means small, poorly fitted or top-dose-only effect, or effect the other way, or a change in a side signal; the % refers to the signal ratio;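 further: potency means the concentration at half of the fitted maximal effect; plate controls were basal doxycycline-induced cells for no effect and cells given 10 µM MG132 for full effect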
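Cell line TMD8 (human ABC DLBCL), stably expressing tet-inducible CBG68-IkBa fusion and CBR; IMDM/0.5% FBS; cpd up to 46 uM; dox induction, 4 h, 37C/5% CO2; dual luminescence; green/red ratio; MG132 control.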
* marks the source's active call; other numbers are inactive results; [ ] = another dose, or the depositor's remark. Shown are actives, neighbours in structure and some others; about 0.25% of the full set was active somewhere. Unless noted, the call rests on the fitted dose curve; in most records, active means well fitted curve in the direction sought with a large enough effect; inconclusive means small, poorly fitted or top-dose-only effect, or another doubt; inactive means no such curve, though single readings can be large; an effect the other way counts as inactive or inconclusive.

`COCCN(Cc1cc2cc(C)cc(C)c2nc1Cl)C(=O)Nc1ccccc1` gave a7 integrin act 3%, Giardia killer 28, TCR activator 5% and BCR signal inh 16µM*.
CN(C)S(=O)(=O)c1ccc(C(=O)OCC(=O)Nc2sc3c(c2C#N)CCCCC3)cc1 was read as a7 integrin act -11%, Giardia killer 7, TCR activator 2%[46.1 µM] and BCR signal inh 3%.
Screening CNC(=O)/C(=C\c1cccc(Oc2ccccc2)c1)NC(=O)c1ccccc1 returned a7 integrin act 11µM*, Giardia killer -4, TCR activator 5% and BCR signal inh -11%.
Screening COc1cc(/C=N/NC(=O)Cc2cccs2)c([N+](=O)[O-])cc1OC returned a7 integrin act -14%, Giardia killer 6, TCR activator -2%[46.1 µM] and BCR signal inh -9%.
`O=C(CSc1ccc(Cl)cc1)N/N=C/c1ccc([N+](=O)[O-])o1` gave a7 integrin act -54%, Giardia killer -95*, TCR activator -1% and BCR signal inh 8%.
For CCC(Sc1nc2cc3c(cc2c(=O)n1CCCCCC(=O)NCc1ccc2c(c1)OCO2)OCO3)C(=O)NCCCOC (stereo not drawn) the results were BCR signal inh -21%.
For Cc1ccc(C(=O)NCC(c2cccs2)S(=O)(=O)c2ccccc2)cc1C (stereo not drawn) the results were BCR signal inh 14%.
`CCOc1ccc(N(CC(=O)Nc2ccccc2OC)S(=O)(=O)c2ccccc2)cc1` gave a7 integrin act -24%, Giardia killer 6 and BCR signal inh 16µM*.
For CCN(CC)c1ccc(C2NC(=O)c3ccccc3N2)cc1 (stereo not drawn) the results were a7 integrin act -15%, Giardia killer -86* and TCR activator -22%.
CCCC(=O)Nc1ccc(C(=O)N/N=C/c2ccc([N+](=O)[O-])o2)cc1 was read as a7 integrin act -57%, Giardia killer 3, TCR activator -2%[46.1 µM] and BCR signal inh 14%.
Screening COc1cc2cc(C(=O)N3CCOCC3)cc(-c3ccc(C)cc3)c2cc1OC returned a7 integrin act -11%, Giardia killer 17, TCR activator 4% and BCR signal inh 16µM*.
`Cn1c(=S)c2[nH]c(SCCN)nc2n(C)c1=O` gave a7 integrin act 12%, Giardia killer 5 and TCR activator 5%.
`Cc1cc(/C=N/Nc2ccc([N+](=O)[O-])cn2)c(C)n1-c1ccccc1` gave a7 integrin act -26%, Giardia killer -5, TCR activator -5% and BCR signal inh inconclusive.
For O=C(CN(C1CCCCC1)S(=O)(=O)c1ccc(F)cc1)NCC1CCCO1 (stereo not drawn) the results were a7 integrin act -74%, Giardia killer -84* and TCR activator 5%.
For CS(=O)(=O)N1CCN(c2ccccc2NC(=O)c2ccc3c(c2)OCCO3)CC1 the results were a7 integrin act 0%, Giardia killer 0, TCR activator -8% and BCR signal inh 8%.
Cc1nccc(-c2ccc(-n3cnc4ccccc43)cc2)n1 was read as a7 integrin act -1%, Giardia killer 6, TCR activator 1% and BCR signal inh inconclusive.
Screening COc1ccc(-c2csc3ncnc(N4CCN(c5ccccc5[N+](=O)[O-])CC4)c23)cc1 returned a7 integrin act 10µM*, Giardia killer 16, TCR activator -3% and BCR signal inh 0%.
Screening Cc1c(C)c2cc(Cl)c(OCC(=O)Nc3ccccn3)cc2oc1=O returned a7 integrin act 17%.
`COC(=O)[C@@]1(Cc2ccc(OC)cc2)[C@H]2c3cc(C(=O)N4CCCC4)n(Cc4ccc(OC)c(OC)c4)c3C[C@H]2CN1C(=O)c1ccccc1` gave BCR signal inh -17%.
CCCSc1nnc(Sc2nnnn2-c2ccccc2)s1 was read as a7 integrin act -76%[7.66 µM], Giardia killer 3, TCR activator 4% and BCR signal inh 9.2µM*.
`COc1ccc(NC(=O)c2oc3ccc(S(=O)(=O)N(C)C4CCCCC4)cc3c2C)cc1Cl` gave BCR signal inh 2%.
For COc1cc2c(cc1OC)[C@@H]1O[C@](c3ccsc3)(C2)Oc2cc(C)n(-c3ccccc3)c(=O)c21 the results were BCR signal inh -2%[9.22 µM].
COC(=O)[C@@]1(Cc2ccc(OC)cc2)[C@H]2c3cc(C(=O)N4CCCC4)n(CCn4cc([N+](=O)[O-])nc4C)c3C[C@H]2CN1C(=O)c1ccccc1 was read as a7 integrin act 8%, Giardia killer -83*, TCR activator -3% and BCR signal inh 2%.
`CC(=O)c1c(C)oc2c1C(=O)c1ccccc1C2=O` gave a7 integrin act 0%, Giardia killer inconclusive, TCR activator 3%[46.1 µM] and BCR signal inh inconclusive.
`COc1ccc(CCNC(=O)c2cc(-c3ccc(C)c(C)c3O)n[nH]2)cc1OC` gave a7 integrin act 14%, Giardia killer 2, TCR activator -2% and BCR signal inh inconclusive.
CCn1c(SCC(=O)N2CCC(C)CC2)nnc1-c1ccccc1O was read as BCR signal inh -3%.
For O=c1c2c3c(sc2nnn1Cc1ccc(F)cc1)CCCC3 the results were BCR signal inh 7%.
Cn1ccsc1=NC(=O)c1ccc([N+](=O)[O-])o1 was read as a7 integrin act 0%, Giardia killer -93*, TCR activator 10% and BCR signal inh -3%.
`CCOc1cc(NC(=O)CCl)c(OCC)cc1NC(=O)CCl` gave a7 integrin act -48%, Giardia killer 37, TCR activator 3% and BCR signal inh 14µM*.
`COc1cccc(/C=N/NC(=O)c2[nH]nc3c2CCc2ccccc2-3)c1` gave a7 integrin act -30%, Giardia killer 1, TCR activator 4% and BCR signal inh 18µM*.
`COc1c(/C=N/Nc2nc(N3CCCCC3)nc(N3CCCCC3)n2)cccc1[N+](=O)[O-]` gave a7 integrin act -2%, Giardia killer -2, TCR activator -4% and BCR signal inh 0%.
CC(=O)OCC(NC(=O)C(C)NC(=O)OC(C)(C)C)C1OC(n2cc(F)c(=O)[nH]c2=O)C(OC(C)=O)C1OC(C)=O (stereo not drawn) was read as Giardia killer 7.
`O=[N+]([O-])c1ccc(/C=N/n2c(CO)nc3ccccc32)s1` gave a7 integrin act -51%, Giardia killer -106*, TCR activator 1%[46.1 µM] and BCR signal inh 6%.
`O=C(O)c1ccc(N/N=C/c2cc3cc4c(cc3nc2Cl)OCCO4)cc1` gave a7 integrin act 12%, Giardia killer -88*, TCR activator -3% and BCR signal inh inconclusive.
Cc1ccccc1CN1C(=O)c2ccccc2S(=O)c2ccc(C(=O)NCc3ccc(Cl)cc3)cc21 (stereo not drawn) was read as BCR signal inh 1%.
COc1ccc(-c2nn(-c3ccccc3)cc2C(=O)N2CCOCC2)cc1 was read as a7 integrin act -17%, Giardia killer -13, TCR activator -3% and BCR signal inh inconclusive.
`CCCSc1nc2c(cnn2-c2ccccc2)c(=O)n1N` gave a7 integrin act 9%, Giardia killer 10, TCR activator 3% and BCR signal inh inconclusive.
`Cc1ccc(CNC(=O)COC(=O)COc2ccc(C#N)cc2)cc1` gave a7 integrin act 0%, Giardia killer 1, TCR activator 5% and BCR signal inh 6%.
